Read-out in experiment [1]: Interleukin-1 alpha (IL1a), IL1A (gene 3552)
The experiment can be described thus: BSK_KF3CT_IL1a: BioMAP Diversity Plus: KF3CT Assay for Interleukin-1 alpha (IL1a) Biomarker Activity (AID 2283070). The settings on record: primary human keratinocytes with fibroblasts; actives raise or lower the signal. The gist of the method: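 Primary human keratinocyte plus foreskin fibroblast co-culture, dosed and measured at 24 h in 96-well plates. IL-1a level quantified by ELISA; bidirectional fit relative to DMSO.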

Read-out in experiment [2]: TIMP metallopeptidase inhibitor 2 (TIMP2), TIMP2 (gene 7077)
The experiment can be described thus: BSK_KF3CT_TIMP2: BioMAP Diversity Plus: KF3CT Assay for TIMP metallopeptidase inhibitor 2 (TIMP2) Biomarker Activity (AID 2283071). The settings on record: primary human keratinocytes with fibroblasts; actives raise or lower the signal. In a few lines: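 Co-culture of human primary keratinocytes and foreskin fibroblasts, measured 24 h after chemical dosing. TIMP-2 quantified by ELISA and fitted in both directions relative to DMSO. Cytotoxicity checked in parallel cultures by SRB total-protein staining.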

Read-out in experiment [3]: C-C motif chemokine 2 (Homo sapiens) (UniProt P13500)
The experiment is described as follows: BSK_KF3CT_MCP1: BioMAP Diversity Plus: KF3CT Assay for Monocyte Chemoattractant Protein 1 (MCP1/CCL2) Biomarker Activity (AID 2283073). The following applies: primary human keratinocytes with fibroblasts; actives raise or lower the signal. In a few lines:
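Human keratinocyte plus foreskin fibroblast primary co-culture exposed to chemical for 24 h. MCP-1 levels measured by ELISA. Bidirectional curve fitting relative to DMSO negative control as baseline.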

Read-out in experiment [4]: Matrix Metallopeptidase 9 (MMP9), MMP9 (gene 4318)
The experiment can be described thus: BSK_KF3CT_MMP9: BioMAP Diversity Plus: KF3CT Assay for Matrix Metallopeptidase 9 (MMP9) Biomarker Activity (AID 2283074).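 For AC50: MMP9 protein level quantified by ELISA in the co-culture.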 The following applies: primary human keratinocytes with fibroblasts; actives raise or lower the signal. In a few lines:
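Human keratinocyte and foreskin fibroblast co-culture exposed to chemicals for 24 h; MMP9 biomarker measured by ELISA, bidirectional fitting relative to DMSO; cytotoxicity tracked by SRB total protein staining in parallel cultures.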

Read-out in experiment [5]: urokinase plasminogen activator (uPA), PLAU (gene 5328)
The experiment can be described thus: BSK_KF3CT_uPA: BioMAP Diversity Plus: KF3CT Assay for urokinase plasminogen activator (uPA) Biomarker Activity (AID 2283075). The following applies: primary human keratinocytes with fibroblasts; actives raise or lower the signal. In a few lines:
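Primary human keratinocyte/foreskin fibroblast co-culture exposed to chemical; uPA measured by ELISA at 24 h. Bidirectional fit versus DMSO, with parallel SRB total-protein staining for cytotoxicity.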

Read-out in experiment [6]: CD40, CD40 (gene 958)
The experiment is described as follows: BSK_LPS_CD40: BioMAP Diversity Plus: LPS Assay for CD40 Biomarker Activity (AID 2283076). The following applies: primary human HUVEC with PBMC; actives raise or lower the signal. The gist of the method: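 Primary human umbilical vein endothelial cells co-cultured with peripheral blood mononuclear cells, LPS-stimulated, were dosed with chemical and read 24 h later. CD40 levels were measured by ELISA and fitted bidirectionally against DMSO as negative control and baseline.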

Read-out in experiment [7]: E-selectin (Homo sapiens) (UniProt P16581)
The experiment can be described thus: BSK_LPS_Eselectin: BioMAP Diversity Plus: LPS Assay for Eselectin Biomarker Activity (AID 2283077). The following applies: primary human HUVEC with PBMC; actives raise or lower the signal. The gist of the method: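 Human umbilical vein endothelial cells co-cultured with peripheral blood mononuclear cells under LPS stimulation; E-selectin measured by ELISA 24 h after chemical dosing. Activity fitted bidirectionally against DMSO as negative control and baseline.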

Read-out in experiment [8]: Interleukin-8 (IL8), CXCL8 (gene 3576)
The experiment is described as follows: BSK_LPS_IL8: BioMAP Diversity Plus: LPS Assay for Interleukin-8 (IL8) Biomarker Activity (AID 2283078). The following applies: primary human HUVEC with PBMC; actives raise or lower the signal. The gist of the method: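 Human umbilical vein endothelial cells co-cultured with PBMC were stimulated with LPS; IL-8 levels were measured by ELISA 24 h after chemical dosing. Activity was fitted bidirectionally against DMSO as negative control and baseline.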

Experiment [9] can be described thus: BSK_LPS_SRB: Viability Assessment in the BioMAP Diversity Plus: LPS Assay (AID 2283079).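 Note: total protein by sulforhodamine B absorbance as a cytotoxicity measure; measured one day after compound addition; fitted in both directions against DMSO so loss or gain of signal counts.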 The following applies: primary human HUVEC with PBMC. The gist of the method:
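Human umbilical vein endothelial cells co-cultured with PBMC (LPS system) were dosed for 24 h. Total protein was stained with 0.1% sulforhodamine B after 10% TCA fixation, read at 560 nm, and fitted bidirectionally against DMSO baseline.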

Read-out in experiment [10]: Interleukin-1 alpha (IL1a), IL1A (gene 3552)
The experiment can be described thus: BSK_LPS_IL1a: BioMAP Diversity Plus: LPS Assay for Interleukin-1 alpha (IL1a) Biomarker Activity (AID 2283080). The following applies: primary human HUVEC with PBMC; actives raise or lower the signal. The gist of the method:
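Human umbilical vein endothelial cells co-cultured with peripheral blood mononuclear cells were LPS-stimulated and exposed to test chemicals for 24 h. IL-1 alpha was quantified by ELISA, with bidirectional curve fitting against DMSO as the negative control and baseline.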

Read-out in experiment [11]: Monocyte Chemoattractant Protein-1 (MCP1), CCL2 (gene 6347)
The experiment is described as follows: BSK_LPS_MCP1: BioMAP Diversity Plus: LPS Assay for Monocyte Chemoattractant Protein-1 (MCP1) Biomarker Activity (AID 2283081).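 For AC50: secreted MCP-1 protein quantified by ELISA in culture supernatant.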 The settings on record: primary human HUVEC with PBMC; actives raise or lower the signal. The gist of the method: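 HUVEC plus PBMC co-culture (human primary cells, LPS system) exposed to test chemical for 24 h; MCP-1 measured by ELISA. Bidirectional curve fitting against DMSO baseline; parallel SRB total-protein staining flags overt cytotoxicity.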

A short description of experiment [12]: BSK_LPS_PGE2: BioMAP Diversity Plus: LPS Assay for Prostaglandin E2 (PGE2) Biomarker Activity (AID 2283082). The settings on record: primary human HUVEC with PBMC; actives raise or lower the signal. In a few lines:
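HUVEC plus human PBMC co-culture stimulated with LPS; secreted PGE2 quantified by ELISA 24 h after chemical dosing. Activity fitted bidirectionally against DMSO baseline; parallel SRB staining (0.1% SRB after 10% TCA fixation, 560 nm) flags overt cytotoxicity.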

Read-out in experiment [13]: Tissue Factor, F3 (gene 2152)
The experiment can be described thus: BSK_LPS_TissueFactor: BioMAP Diversity Plus: LPS Assay for Tissue Factor Biomarker Activity (AID 2283084). The following applies: primary human HUVEC with PBMC; actives raise or lower the signal. In a few lines: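 Human umbilical vein endothelial cells co-cultured with peripheral blood mononuclear cells were dosed and stimulated with LPS. Cell-surface CD142 was quantified by ELISA at 24 h. Activity was fitted bidirectionally against DMSO baseline.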

Read-out in experiment [14]: Tumor necrosis factor (Homo sapiens) (UniProt P01375)
The experiment can be described thus: BSK_LPS_TNFa: BioMAP Diversity Plus: LPS Assay for Tumour Necrosis Factor alpha (TNFa) Biomarker Activity (AID 2283085).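 For AC50: TNFa protein level quantified by ELISA in the co-culture.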 The settings on record: primary human HUVEC with PBMC; actives raise or lower the signal. In a few lines:
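Human umbilical vein endothelial cells co-cultured with PBMC and stimulated with LPS. TNFa was measured by ELISA 24 h after chemical dosing, fitted bidirectionally relative to DMSO.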

Read-out in experiment [15]: Vascular cell adhesion molecule 1 (VCAM1), VCAM1 (gene 7412)
The experiment can be described thus: BSK_LPS_VCAM1: BioMAP Diversity Plus: LPS Assay for Vascular cell adhesion molecule 1 (VCAM1) Biomarker Activity (AID 2283086). The settings on record: primary human HUVEC with PBMC; actives raise or lower the signal. In a few lines:
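Human umbilical vein endothelial cells co-cultured with PBMC and stimulated with LPS; VCAM-1 measured by ELISA 24 h after dosing. Bidirectional curve fitting against DMSO baseline; cytotoxicity tracked in parallel by SRB total-protein staining.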

Read-out in a further experiment: CD38, CD38 (gene 952)
The experiment can be described thus: BSK_SAg_CD38: BioMAP Diversity Plus: SAg Assay for CD38 Biomarker Activity (AID 2283087). The following applies: primary human HUVEC with PBMC; actives raise or lower the signal. In a few lines:
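Human HUVEC plus PBMC co-culture stimulated with superantigen; CD38 measured by ELISA 24 h after chemical dosing. Fluorescence read-out, bidirectional fit against DMSO; cytotoxicity tracked in parallel by SRB and Alamar Blue.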

Read-out in experiment [16]: CD40, CD40 (gene 958)
The experiment can be described thus: BSK_SAg_CD40: BioMAP Diversity Plus: SAg Assay for CD40 Biomarker Activity (AID 2283088). The following applies: primary human HUVEC with PBMC; actives raise or lower the signal. In a few lines: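 Human umbilical vein endothelial cells co-cultured with PBMC; CD40 levels measured by ELISA with fluorescence read-out 24 h after chemical dosing. Gain or loss of signal fitted bidirectionally against DMSO baseline.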

Read-out in the next experiment: CD69, CD69 (gene 969)
The experiment can be described thus: BSK_SAg_CD69: BioMAP Diversity Plus: SAg Assay for CD69 Biomarker Activity (AID 2283089).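 For AC50: cell surface CD69 protein quantified by ELISA with fluorescence detection.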 The settings on record: primary human HUVEC with PBMC; actives raise or lower the signal. The gist of the method: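 Values derive from bidirectional fitting relative to DMSO vehicle. Cells: umbilical vein endothelium plus peripheral blood mononuclear cells, treated 24 h before fluorescent ELISA for CD69.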

Molecules are shown by their SMILES. Where “and” joins values, the source holds several entries; their conditions need not be identical. Equal entries are not always repeated. Some compounds were tested as several samples or in several runs, with calls that do not always agree. Calls of active or inactive are those of the source. Rule for the calls: active = hit-call score of the fitted dose curve at least 0.9, where 1 is the maximum; inactive = score below 0.9.

E-selectin (Homo sapiens), sequence (P16581 whole entry, looked up): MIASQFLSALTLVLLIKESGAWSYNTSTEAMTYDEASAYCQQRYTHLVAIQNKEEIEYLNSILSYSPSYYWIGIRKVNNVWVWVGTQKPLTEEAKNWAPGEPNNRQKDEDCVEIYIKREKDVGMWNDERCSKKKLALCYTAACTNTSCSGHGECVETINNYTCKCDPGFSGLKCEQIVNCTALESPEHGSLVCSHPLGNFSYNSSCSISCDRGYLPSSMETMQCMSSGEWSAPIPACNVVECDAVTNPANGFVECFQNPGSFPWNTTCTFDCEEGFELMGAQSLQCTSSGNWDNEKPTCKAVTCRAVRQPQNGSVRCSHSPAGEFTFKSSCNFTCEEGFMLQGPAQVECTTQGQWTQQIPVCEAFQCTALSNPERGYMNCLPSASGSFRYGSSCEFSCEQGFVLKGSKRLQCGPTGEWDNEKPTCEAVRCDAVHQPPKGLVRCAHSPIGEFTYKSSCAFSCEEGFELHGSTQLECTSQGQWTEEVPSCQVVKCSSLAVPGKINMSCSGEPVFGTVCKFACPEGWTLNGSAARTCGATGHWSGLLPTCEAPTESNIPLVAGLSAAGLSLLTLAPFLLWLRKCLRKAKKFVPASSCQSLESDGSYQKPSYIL
Tumor necrosis factor (Homo sapiens), sequence (P01375 whole entry, looked up): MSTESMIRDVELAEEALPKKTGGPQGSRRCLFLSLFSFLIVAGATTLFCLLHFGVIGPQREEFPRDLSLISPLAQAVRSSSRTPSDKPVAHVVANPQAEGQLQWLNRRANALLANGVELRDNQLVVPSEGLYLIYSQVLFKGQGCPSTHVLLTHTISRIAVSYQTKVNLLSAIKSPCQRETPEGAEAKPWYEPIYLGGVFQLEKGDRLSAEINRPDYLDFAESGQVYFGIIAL

For the compound `CCCCC(CC)COP(=O)(O)OCC(CC)CCCC` (stereo not drawn), the outcome in experiment [1] is “inactive”; in experiment [5], “inactive”; with CD40, CD40 (gene 958) [6], “inactive”; in [7], “inactive”; in experiment [8], “inactive”; in experiment [9], “inactive”. The outcome in [10], in experiment [11], in experiment [12], in [13], in experiment [14] and in [15] was inactive. Besides, the outcome with CD38, CD38 (gene 952) was “inactive”; with CD40, CD40 (gene 958) [16] it was “inactive”; in the experiment with CD69, CD69 (gene 969), “inactive”. For the same compound, the AC50 is 25.5 µM (active) and 28.3 µM (active) in experiment [2]; 31.2 µM (active) and 20 µM (active) in experiment [3]; 29.5 µM (active) and 36.8 µM (active) in [4].

With `FC(F)(F)C(F)(F)C(F)(F)C(F)(F)C(F)(F)C(F)(F)CC1CO1` (stereo not drawn), the outcome in [1] is “inactive”; in experiment [2] it was “inactive”; in [3], “inactive”; in experiment [4], “inactive”; in experiment [5] it was “inactive”; with CD40, CD40 (gene 958) [6] it was “inactive”. For the same compound, the result in experiment [7], in experiment [8], in experiment [9], in experiment [10], in experiment [11] and in experiment [12] was inactive. For the same compound, the outcome was “inactive” in [13]; “inactive” in [14]; “inactive” in experiment [15]; “inactive” in the experiment with CD38, CD38 (gene 952); “inactive” with CD40, CD40 (gene 958) [16]; “inactive” with CD69, CD69 (gene 969).

`N=C(N)C(F)(F)C(F)(F)C(F)(F)C(F)(F)C(F)(F)C(F)(F)C(F)(F)F`: the outcome in experiment [2] was “inactive”; in [3], “inactive”; in [4], “inactive”; in [5] it was “inactive”; with CD40, CD40 (gene 958) [6], “inactive”; in [7] it was “inactive”. For the same compound, the outcome in experiment [8], in experiment [9], in experiment [10], in experiment [11], in experiment [12] and in experiment [13] was inactive. Besides, the outcome in experiment [14] was “inactive”; in experiment [15], “inactive”; in the experiment with CD38, CD38 (gene 952), “inactive”; with CD40, CD40 (gene 958) [16] it was “inactive”; with CD69, CD69 (gene 969), “inactive”. In addition, the AC50 with CD40, CD40 (gene 958) [6] is 41.5 µM (active); in [8] it was 46.8 µM (active); in experiment [9] it was 55.1 µM (active); in experiment [10] it was 38.2 µM (active); in [11] it was 45.8 µM (active); in [14], 33.1 µM (active). In addition, the AC50 in experiment [15] is 40.3 µM (active); with CD38, CD38 (gene 952), 53.6 µM (active); in the experiment with CD40, CD40 (gene 958) [16], 54.7 µM (active); with CD69, CD69 (gene 969) it was 51 µM (active).
